Tb PYK inh: blocks Trypanosoma brucei pyruvate kinase; hit rate 0.12% among 410,000; Q57TT1; AID 624173; Potency, µM (titrated, usually from 76.8 µM), hits mostly inhibitors; TbPYK enzyme, Kinase-Glo Plus ATP luminescence, 45 min; further: nearly all actives have a fitted effect of over 50% in size
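ADP (130 uM final) triggers the TbPYK reaction after compound addition; incubation is 45 min at room temperature. Kinase-Glo Plus is then added and luminescence imaged. Normalized data are fitted to concentration-effect curves.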
Sm TGR block: S. mansoni TGR enzyme inhibition. Q962Y6. purified TGR, DTNB reduction, TNB absorbance 405 nm. Potency, µM (doses to about 114 µM), hits mostly inhibitors. hit rate 3% among 360,000; further: nearly all actives have a fitted effect of over 60% in size
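First, TGR (20 nM dispensed) and NADPH were mixed with compound. Second, a 15 min room-temperature incubation followed. Third, further NADPH and then DTNB were added to start the reaction. Finally, TNB absorbance was monitored kinetically.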
LmPK inhibitor: blocks Leishmania mexicana pyruvate kinase activity; Q27686; purified LmPK, Kinase-Glo ATP luminescence, 1 h; Potency, µM (titrated, usually from 57.5 µM), usual class: inhibitors; hit rate 0.37% among 290,000; AID 1721
Target sequence (Q27686 whole entry, looked up): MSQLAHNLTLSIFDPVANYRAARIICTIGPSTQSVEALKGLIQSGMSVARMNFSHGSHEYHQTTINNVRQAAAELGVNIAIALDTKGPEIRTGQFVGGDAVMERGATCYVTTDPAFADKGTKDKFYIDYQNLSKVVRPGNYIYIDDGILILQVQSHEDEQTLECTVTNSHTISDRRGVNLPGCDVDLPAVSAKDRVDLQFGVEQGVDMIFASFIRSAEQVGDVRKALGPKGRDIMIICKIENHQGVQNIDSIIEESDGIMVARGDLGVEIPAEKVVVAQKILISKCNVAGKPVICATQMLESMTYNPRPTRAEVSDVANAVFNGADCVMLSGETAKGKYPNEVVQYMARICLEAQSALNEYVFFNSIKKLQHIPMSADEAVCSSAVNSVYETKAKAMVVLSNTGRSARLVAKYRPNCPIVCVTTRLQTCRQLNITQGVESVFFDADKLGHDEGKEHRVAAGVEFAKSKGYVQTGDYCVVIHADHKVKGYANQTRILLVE
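qHTS format; LmPK 0.1 nM; substrates PEP 0.5 mM and ADP 0.1 mM. One-hour room-temperature incubation, then coupled luciferase luminescence; 0.5 nM enzyme wells mark activation.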
RE007 growth inh: less growth of the S. pombe RE007 Vpr strain; hit rate 0.21% among 360,000; AID 651644; Potency, µM (top dose mostly 92.2 µM), actives largely listed as inhibitors; S. pombe RE007 Vpr strain, BacTiter-Glo ATP luminescence, 24 h; active means well fitted falling curve with a large enough effect; inconclusive means small, poorly fitted or top-dose-only effect; inactive means no such curve, though single readings can be large or run the other way; further: nearly all actives have a fitted effect of over 50% in size
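Fission yeast strain RE007, carrying one chromosomally integrated HIV-1 vpr copy, was seeded at OD 0.01 in PMG+AL medium with 23 nL pinned compound. After 24 h at 30 °C and 99% humidity, viability was read by BacTiter-Glo luminescence.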
FBPA Giardia inh: blocks Giardia fructose-bisphosphate aldolase activity. purified Giardia FBPA. Potency, µM (highest dose often 59.6 µM), usual class: inhibitors. hit rate 0.71% among 290,000. AID 2451; further: nearly all actives have a fitted effect of over 55% in size
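Giardia FBPA (40 nM reagent) was preincubated 10 min at RT with compound (up to 57.5 uM final), then substrate plus GAPDH/TPI/NAD/arsenate coupling system with diaphorase/resazurin was added; resorufin fluorescence (525/598 nm) was read after 20 min.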
Hits are given with their value; . = inactive; ? = inconclusive; / = no result shown; [ ] = remark or other dose. Shown are actives, neighbours in structure and some others; about 3.3% of the full set was active somewhere. Unless noted, the call rests on the fitted dose curve; in most records, active means well fitted curve in the direction sought with a large enough effect; inconclusive means small, poorly fitted or top-dose-only effect, or another doubt; inactive means no such curve, though single readings can be large; an effect the other way counts as inactive or inconclusive.

SMILES	Tb PYK inh	Sm TGR block	LmPK inhibitor	RE007 growth inh	FBPA Giardia inh
COCCCNC(=O)CS(=O)Cc1nc(-c2ccccc2C)oc1C (stereo unspecified)	.	40µM	.	.	.
S=c1[nH]nc(-c2cccc3ccccc23)n1-c1cccnc1	?	.	13µM	.	.
C[C@@H]([C@H](O)c1ccc(O)cc1)N1CCC(Cc2ccccc2)CC1	/	/	/	/	.
Cc1ccc(C)c(N2CCN(C(=O)c3ccc4nc(-c5ccco5)c(-c5ccco5)nc4c3)CC2)c1	.	6.31µM	.	.	/
NNC(=S)Nc1ccc(Cl)cc1	.	.	.	.	?
CCC(=O)NC(c1ccccc1OC)c1ccc2cccnc2c1O (stereo unspecified)	.	.	.	.	?
CCCOc1ccc(C(F)(F)F)cc1NC(=O)CN1C(=O)C(=O)N(CC)C1=O	.	.	/	.	/
COc1cc(/C=N/NC(=O)c2ccccc2O)ccc1OC(=O)CC1SC(=O)NC1=O (stereo unspecified)	.	.	.	.	.
CC1=C(C)/C(=N/OC(=O)c2cccc([N+](=O)[O-])c2)C=CC1=O	.	11µM	.	.	?
O=C(Nc1ccccc1)NN(C(=O)CCl)c1ccccc1	.	3.5µM	.	.	.
Cc1ccc(NC(=O)Cn2sc3nc(C)cc(C)c3c2=O)c(Cl)c1	2.51µM	.	.	.	.
O=C(N/N=C/c1ccc(-c2ccc([N+](=O)[O-])cc2)o1)C(O)c1ccccc1 (stereo unspecified)	.	.	.	.	.
Cc1ccc(C)c(S(=O)(=O)N2CCN(C(=O)/C=C/c3ccco3)CC2)c1	.	3.98µM	/	.	/
CCOc1ccc(NC(=S)NC(=O)c2c(Br)cnn2C)c([N+](=O)[O-])c1	.	.	.	.	.
O=c1[nH]c(Nc2ccc(F)cc2)cc2ccccc12	.	35µM	.	.	?
COCCn1c(C)cc(O)c(C(c2ccccc2)N2CCN(c3ccc(F)cc3)CC2)c1=O (stereo unspecified)	.	3.2µM	/	/	/
Cc1cc(C)n(C(=O)COc2c(C)cccc2C)n1	.	.	.	.	.
COc1ccc(OC)c(NC(=O)c2c(NCc3ccc(C)o3)sc3c2CCCCC3)c1	?	3.55µM	/	/	/
COCCN1CCn2c(nc3cc(NC(C)=O)ccc32)C1	.	14µM	.	.	.
Cc1c(N=Cc2cc3c(cc2[N+](=O)[O-])OCO3)cccc1[N+](=O)[O-]	.	/	/	.	/
C=CCn1c(-c2c[nH]c3ccccc23)n[nH]c1=S	?	?	22.4µM	.	.
O=C1COc2ccc(N3C(=O)C=CC3=O)cc2N1	/	0.4µM	.	/	?
CC(=O)OCC1=C(C(=O)O)N2C(=O)C(NC(=O)CCn3nc(C)c(Cl)c3C)C2SC1 (stereo unspecified)	.	28µM	.	.	.
Cc1[nH]n(-c2ccccc2)c(=O)c1/C=N/N(C)c1ccccc1	.	.	.	.	.
Cc1ccc(N(CC(=O)NCCSCc2ccco2)S(=O)(=O)c2ccc(F)cc2)cc1	.	.	.	.	.
SMILES	Tb PYK inh	Sm TGR block	LmPK inhibitor	RE007 growth inh	FBPA Giardia inh
O=C(COC(=O)c1cncc(Br)c1)NCc1ccco1	.	25µM	.	.	.
CCc1ccc(CN2CCC(Oc3ccc(C(=O)NCc4ccccn4)cc3)CC2)o1	.	?	.	.	.
COc1ccc(C(C(=O)OCCN(C)C)c2ccccc2)cc1 (stereo unspecified)	.	.	.	.	.
CCN(C(=O)C(C)N1C(=O)/C(=C/c2ccco2)SC1=S)C1CCS(=O)(=O)C1 (stereo unspecified)	?	40µM	.	.	?
CCOC(=O)C1(CCc2ccccc2)CCN(C2CCSCC2)CC1	.	11.2µM	.	.	.
CC(=O)c1cccc(S(=O)(=O)N2CCC(C(=O)N(C)Cc3ccc(Cl)s3)CC2)c1	.	.	/	.	/
CC1CN(CCOCCSc2ccccc2)CC(C)O1 (stereo unspecified)	.	.	.	.	.
CON(C)C(=O)c1nnc2c3ccccc3n(S(=O)(=O)c3ccc(C)cc3)c2n1	/	/	/	/	.[12.9 µM]
CN(C(=O)COC(=O)c1cc(=O)[nH]c2ccccc12)c1c(N)n(Cc2ccccc2)c(=O)[nH]c1=O	.	.	/	.	/
O=C1C(=C2CCCCC2)SC(=S)N1Cc1ccco1	.	20µM	.	.	.
Oc1cccc(/C=N/Nc2ccc(Cl)nn2)c1	.	.	.	.	.
CCNC(=O)N1C(CC(=O)OCC)C(=O)NC2CCCCC21 (stereo unspecified)	?	.	.	.	.
CN1C(=O)NC(c2ccccc2)C2=C1CN(Cc1ccco1)C2=O (stereo unspecified)	.	35µM	.	.	.
CCOC(=O)Cc1csc(NC(=O)CCc2ccc(S(=O)(=O)N3CCOCC3)cc2)n1	.	.	.	.	.
COc1ccccc1C(=O)Nc1nc2nc(C)cc(=O)n2[nH]1	.	.	/	/	/
CCn1c(SCC(=O)NCCOc2ccccc2)nc2ccccc2c1=O	.	.	.	.	.
COc1cccc([C@H]2Oc3ccc(OC)cc3/C(=N\OC[C@@H](O)[C@@H]3O[C@@H]4OC(C)(C)O[C@@H]4[C@H]3O)[C@@H]2O)c1	/	/	/	/	.[12.9 µM]
Cc1ccc(/C=C/S(=O)(=O)NCC(=O)OCC(=O)Nc2ccc(C(N)=O)cc2)cc1	.	.	/	.	/
NC(CCc1ccccc1)c1csc(Nc2ccc(C(=O)c3ccccc3)cc2)n1 (stereo unspecified)	.	/	/	.	/
Cn1c(SCc2ccc(Cl)cc2)nnc1C1CC1	.	.	.	.	?
CSc1ccc(-c2cccc3nncn23)cc1	.	/	/	.[18.4 µM]	/
CC(C)[C@@H](CO)NC(=O)c1ccc2c3n(nc2c1)-c1ccccc1CO3	.	.	14µM	.	.
CC(=O)/C=C/n1c(=S)oc2ccccc21	.	2.5µM	.	40µM	.
CCCSc1ccc2nc(-c3ccccc3)cn2c1	?	.	6.3µM	?	.
COc1ccccc1N1CCN(CCC(=O)Nc2ccc3c(c2)OCO3)CC1	.	.	.	?	.
SMILES	Tb PYK inh	Sm TGR block	LmPK inhibitor	RE007 growth inh	FBPA Giardia inh
Cc1ccnc(SC2CC(=O)N(c3ccc(Cl)cc3)C2=O)n1 (stereo unspecified)	.	50µM	.	.	.
CCOc1ccccc1NC(=O)N1CCC(NC(=O)c2cccc(C)c2)CC1	.	25µM	.	.	.
Cc1cc(/C=C2/C(=O)NC(=O)N(C)C2=O)c(C)n1-c1ccccc1	.	/	.	?	.
Cc1ccc(C)c(N(C)C(=O)Cc2c(C(=O)O)[nH]c3ccc(Cl)cc23)c1	.	.	/	/	/
Cc1ccc(-c2c(C#N)c(N)nc3c2CCCCC3)o1	.	.	.	.	.
O=C(O)Cc1sc(-c2cccnc2)nc1-c1ccc(Br)cc1	.	22µM	.	.	.
